# Results reported in PubChem BioAssay AID1159580 (chemical genetic matrix, 2015).
# Out of some 5,500 compounds screened, about 2,000 (36%) were called active. Inconclusive results (about 18%) are left out. Some of the results follow. Values without a mark were called inactive. Rule as the data show it: active = normalized growth mostly below about 0.91 (no sharp cut-off); inconclusive = no clear call, values can overlap the other calls; inactive = mostly above about 0.92.
# Test: chemical genetic growth profiling, strain panel (AID 1159580);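 also: tested at 20 µM; growth read once vehicle control cultures reached saturation at 30 °C; 1 = growth at the plate median or of vehicle wells; lower values mean less growth of the strain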
# Conditions: S. cerevisiae deletion strains, growth OD
smiles,measurement,setting,value
CSC(=NS(=O)(=O)c1ccccc1)SC,normalized growth,"locus YAL013W, strain DEP1, stronger effect = lower value",0.985
same,normalized growth,"locus YBR229C, strain ROT2, stronger effect = lower value",0.979
same,normalized growth,"locus YDL101C, strain DUN1, stronger effect = lower value",0.98
same,normalized growth,"locus YDL134C, strain PPH21, stronger effect = lower value",1.01
same,normalized growth,"locus YDR150W, strain NUM1, stronger effect = lower value",0.938
same,normalized growth,"locus YEL061C, strain CIN8, stronger effect = lower value",1.03
same,normalized growth,"locus YGR078C, strain PAC10, stronger effect = lower value",0.985
same,normalized growth,"locus YHR030C, strain SLT2, stronger effect = lower value",0.83
same,normalized growth,"locus YHR087W, strain rtc3, stronger effect = lower value",1.02
same,normalized growth,"locus YJL187C, strain SWE1, stronger effect = lower value",1
same,normalized growth,"locus YJR043C, strain POL32, stronger effect = lower value",0.96
same,normalized growth,"locus YJR075W, strain HOC1, stronger effect = lower value",0.977
same,normalized growth,"locus YKL190W, strain CNB1, stronger effect = lower value",1
same,normalized growth,"locus YLR039C, strain RIC1, stronger effect = lower value",0.595 (active)
same,normalized growth,"locus YLR058C, strain SHM2 (second series), stronger effect = lower value",0.987
same,normalized growth,"locus YLR085C, strain ARP6, stronger effect = lower value",0.901
same,normalized growth,"locus YLR262C, strain YPT6, stronger effect = lower value",0.513 (active)
same,normalized growth,"locus YML094W, strain GIM5, stronger effect = lower value",0.921
same,normalized growth,"locus YMR219W, strain ESC1, stronger effect = lower value",0.995
same,normalized growth,"locus YMR263W, strain SAP30, stronger effect = lower value",0.974
same,normalized growth,"locus YNL153C, strain GIM3, stronger effect = lower value",1
same,normalized growth,"locus YNL298W, strain CLA4 (second series), stronger effect = lower value",1.02
same,normalized growth,"locus YNL322C, strain KRE1, stronger effect = lower value",0.971
same,normalized growth,"locus YNR030W, strain Alg12, stronger effect = lower value",0.989
same,normalized growth,"locus YPL055C, strain LGE1, stronger effect = lower value",0.978
same,normalized growth,"locus YPL241C, strain CIN2, stronger effect = lower value",0.945
same,normalized growth,"locus YPR135W, strain CTF4, stronger effect = lower value",0.941
